Structures can show the parent of a compound that is named as a salt. A number with no mark means an inactive call.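 Rule for the calls: for the amine columns active = adjusted P below 0.05 in both replicates with a change the same way and a mean fold change under 0.8 or over 1.25; inactive = the rest.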

This assay relates to Escherichia coli IAI1. Briefly: fold change of Cadaverine concentration vs plate DMSO controls (fold change (ratio)); higher = more amine produced, active = hit call of the paper (significant change in both replicates, either direction). The settings on record: incubation time: 27 h, anaerobic, 37 °C. In outline: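 Using LC–triple-quadrupole MS with dynamic MRM, amines were quantified against external calibration curves and corrected for drift within each batch. Samples were whole anaerobic mGAM cultures of four gut strains, grown 27 h at 37 °C from OD 0.1 before 1:1 dilution, extracted with cold acetonitrile/methanol containing 0.1% formic acid and centrifuged. Compounds were present at 20 µM final (sweeteners at 50 µM final). The numbers are fold changes versus plate DMSO controls, each the mean of 2 biological replicates.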
Turning to `CCCOc1ccc2[nH]c(NC(=O)OC)nc2c1` [Oxibendazol] (20 µM), the “fold change of Cadaverine concentration” value was 1.
Then `CCN(CCCc1ccccc1)CCCc1ccccc1` [Alverine citrate salt] (20 µM), with 1.29 (active); and `CO[C@@H]1[C@@H](OC(N)=O)[C@@H](O)[C@H](Oc2ccc3c(O)c(NC(=O)c4ccc(O)c(CC=C(C)C)c4)c(=O)oc3c2C)OC1(C)C` [Novobiocin sodium salt] (20 µM), with 1.04; and `CCOC(N)=O` [Urethane] (20 µM), with 1.03.
As for `CCN1CCN(C(=O)N[C@@H](C(=O)N[C@@H]2C(=O)N3[C@@H]2SC(C)(C)[C@@H]3C(=O)O)c2ccccc2)C(=O)C1=O` [Piperacillin sodium salt] (20 µM), the figure is 1.84 (active); as for `CC1CCc2cc(F)cc3c(=O)c(C(=O)O)cn1c23` (centres undefined) [Flumequine] (20 µM), 0.209 (active).
As for `CO/N=C1\CN(c2nc3c(cc2F)c(=O)c(C(=O)O)cn3C2CC2)CC1CN` (centres undefined) [Gemifloxacin mesylate] (20 µM), the figure is 0.223 (active); as for `C=CCOc1ccc(CC(=O)O)cc1Cl` [Alclofenac] (20 µM), 0.97.
Turning to `C[C@]12CC[C@H]3[C@@H](CCC4=CC(=O)CC[C@@]43C)[C@@H]1CC[C@@H]2C(=O)CO` [Deoxycorticosterone] (20 µM), the “fold change of Cadaverine concentration” value was 0.96.
Then `CCCC(CCC)C(=O)O[C@H]1C[C@H]2CC[C@@H](C1)[N+]2(C)C` [Anisotropine Methylbromide] (20 µM), with 0.948; and `Cc1cn(-c2cc(NC(=O)c3ccc(C)c(Nc4nccc(-c5cccnc5)n4)c3)cc(C(F)(F)F)c2)cn1` [Nilotinib] (20 µM), with 0.967.
Consider `OCCN1CCN(CC/C=C2/c3ccccc3Sc3ccc(C(F)(F)F)cc32)CC1` [Flupentixol dihydrochloride cis-(Z)] (20 µM), for which the “fold change of Cadaverine concentration” value was 0.852.
Consider `N#Cc1cc(NC(=O)C(=O)O)c(Cl)c(NC(=O)C(=O)O)c1` [Lodoxamide] (20 µM), for which the “fold change of Cadaverine concentration” value is 0.977.
Consider `O=P(O)(O)C(Cl)(Cl)P(=O)(O)O` [Clodronate disodium] (20 µM), for which the “fold change of Cadaverine concentration” value is 1.03.
For the compound `CC(=O)N[C@@H](CCC(N)=O)C(=O)O` [Acetyl-L-glutamine] (20 µM), the “fold change of Cadaverine concentration” value is 0.977.
Then `CC(=O)N(CC(O)CO)c1c(I)c(C(=O)NCC(O)CO)c(I)c(C(=O)NCC(O)CO)c1I` (centres undefined) [Iohexol] (20 µM), with 0.992; and `Cc1cc2nc3c(=O)[nH]c(=O)nc-3n(C[C@H](O)[C@H](O)[C@H](O)CO)c2cc1C` [Riboflavine] (20 µM), with 1.01.
Consider `CC(=O)CC(c1ccc([N+](=O)[O-])cc1)c1c(O)c2ccccc2oc1=O` (centres undefined) [Acenocoumarol] (20 µM), for which the “fold change of Cadaverine concentration” value is 1.01.
As for `O=C1CCc2ccc(OCCCCN3CCN(c4cccc(Cl)c4Cl)CC3)cc2N1` [Aripiprazole] (20 µM), the figure is 1.11.
Then `Nc1nc(/C(=C/CC(=O)O)C(=O)N[C@@H]2C(=O)N3C(C(=O)O)=CCS[C@H]23)cs1` [Ceftibuten] (20 µM), with 0.942; and `C=C(CC)C(=O)c1ccc(OCC(=O)O)c(Cl)c1Cl` [Ethacrynic acid] (20 µM), with 0.985; and `C[C@H](N[C@@H](CCc1ccccc1)C(=O)O)C(=O)N1CCC[C@H]1C(=O)O` [Enalaprilat dihydrate] (20 µM), with 1.08.
Then `O=C1c2ccccc2S(=O)(=O)N1CCCCN1CCN(c2ncccn2)CC1` [Ipsapirone] (20 µM), with 1.02.
Turning to `Cn1c(=O)c2c(ncn2CC2OCCO2)n(C)c1=O` [Doxofylline] (20 µM), the “fold change of Cadaverine concentration” value was 1.

The record behind these values is the supplement of paper PMC12494721.
